Reference: PubChem BioAssay (NCI)
Compounds without any hit were thinned out: in the full panel of roughly 83,000, 20% have a hit.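 A percent growth of 40 corresponds to 60% growth inhibition; 0 means no net growth; -100 means all cells died. Active threshold: below 10.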 Calls of active or inactive are those of the source.

What was measured:
Experiment in all cases: NCI-60 one-dose screen, 48 h (100 = growth as untreated, 0 = no growth, -100 = all killed)
Settings in all cases: 10 µM unless noted
[1] = tested on: SK-MEL-2 melanoma
[2] = tested on: EKVX NSCLC
[3] = tested on: SN12C renal
[4] = tested on: UO-31 renal
[5] = tested on: TK-10 renal
[6] = tested on: CAKI-1 renal
[7] = tested on: A498 renal
[8] = tested on: CCRF-CEM leukemia
[9] = tested on: MOLT-4 leukemia
[10] = tested on: SR leukemia
[11] = tested on: RPMI-8226 leukemia
[12] = tested on: OVCAR-8 ovarian
[13] = tested on: OVCAR-5 ovarian
[14] = tested on: OVCAR-4 ovarian
[15] = tested on: SK-OV-3 ovarian
[16] = tested on: IGROV1 ovarian
[17] = tested on: OVCAR-3 ovarian
[18] = tested on: HS 578T breast
[19] = tested on: NCI/ADR-RES ovarian

Measured: growth

CC(=O)c1c(/C=C/c2ccc(C)cc2)c2ccccc2[nH]c1=O
inactive: [1] 107% | [2] 95.1% | [3] 83.2% | [4] 49.6% | [5] 106% | [6] 67.6% | [7] 81.2% | [8] 105% | [9] 87.1% | [10] 99.5% | [11] 91.5% | [12] 86.8% | [13] 100% | [14] 88.9% | [15] 90.2% | [16] 57.4% | [17] 92.5% | [18] 85.9% | [19] 85.8%

CSc1nn2c(-c3cc4cc(Br)ccc4oc3=O)ccnc2c1C#N
inactive: [1] 104% | [2] 92.2% | [3] 102% | [4] 89.8% | [5] 157% | [6] 92.9% | [7] 104% | [8] 101% | [9] 104% | [10] 94.7% | [11] 103% | [12] 104% | [13] 112% | [14] 101% | [15] 105% | [16] 97.2% | [17] 114% | [18] 109% | [19] 110%

Cc1ccc(-c2nc(C#N)c(S(=O)(=O)n3nc(C)cc3N)o2)cc1
inactive: [1] 98.3% | [2] 121% | [3] 90.1% | [4] 79.8% | [6] 82% | [7] 76.1% | [11] 46.5% | [12] 87.2% | [13] 99.8% | [14] 111% | [15] 108% | [16] 80.8% | [17] 54.3% | [18] 103% | [19] 98.5%
active: [5] -64.9% | [8] -18.8% | [9] -38% | [10] -25.8%

C#CC#CC#CC#CC#CC#CC#CC#CC[C@@H]1OC[C@H](COC(=O)O[C@@H](C(=O)O[C@H]2C[C@@]3(O)[C@@H](OC(=O)c4ccccc4)[C@@H]4[C@]5(OC(C)=O)CO[C@@H]5C[C@H](O)[C@@]4(C)C(=O)[C@H](OC(C)=O)C(=C2C)C3(C)C)[C@@H](NC(=O)c2ccccc2)c2ccccc2)O1
active: [17] 7.3% | [18] 5.42%
inactive: [1] 44.2% | [2] 65.8% | [3] 38.6% | [4] 99.6% | [5] 93.3% | [6] 71% | [7] 21.3% | [8] 13.8% | [9] 30.9% | [10] 20.5% | [12] 33.8% | [13] 24.3% | [14] 62.9% | [15] 51.7% | [16] 32.6% | [19] 102%

OC1CSSC1Cn1cnc2c(Nc3ccc(F)c(Cl)c3)ncnc21 (stereo not drawn)
active: [9] -27.1% | [10] 3.55%
inactive: [1] 93.3% | [2] 58.5% | [3] 98.9% | [4] 44% | [5] 96.1% | [6] 105% | [7] 103% | [8] 29.6% | [11] 55.7% | [12] 96.5% | [13] 115% | [14] 91.4% | [15] 107% | [16] 93.2% | [17] 68.5% | [18] 103% | [19] 93.3%

CC1=C(C(=O)OCc2ccccc2)C(c2ccc3c(c2)OCO3)n2c(nc3ccccc32)N1 (stereo not drawn)
active: [10] 9.81% | [18] 0.752%
inactive: [1] 47.8% | [2] 64.4% | [3] 47.6% | [4] 51.1% | [5] 65.6% | [6] 34.3% | [8] 24.9% | [9] 37.1% | [11] 39.8% | [12] 46.7% | [13] 64.4% | [14] 73.8% | [15] 41.7% | [16] 41.4% | [17] 12.1% | [19] 23.2%

O=C(O)/C=C/c1cn(-c2ccccc2)nc1-c1ccc(F)cc1
inactive: [1] 106% | [2] 97.2% | [3] 91.1% | [4] 60.7% | [5] 103% | [6] 88.9% | [7] 76.1% | [8] 86.4% | [9] 109% | [10] 104% | [11] 97.4% | [12] 87.4% | [13] 88.8% | [14] 99.1% | [15] 87.8% | [16] 91.6% | [17] 96% | [18] 83.4% | [19] 90.4%

COc1cc(-c2c(-c3ccccc3)c[nH]c2C(=O)NCCCO)c(OC)c2c1OCO2
inactive: [1] 109% | [2] 99.2% | [3] 97.1% | [4] 85.7% | [5] 99% | [6] 91.1% | [7] 74.6% | [8] 88.8% | [9] 92.5% | [10] 93.9% | [11] 99.7% | [12] 100% | [13] 99.5% | [14] 107% | [15] 96.4% | [16] 107% | [17] 111% | [18] 92.9% | [19] 106%

Cc1cccc(CN(Nc2ccccc2)c2ccccc2)n1
inactive: [1] 115% | [2] 79.4% | [3] 97.8% | [4] 91.8% | [5] 108% | [6] 87.3% | [7] 98% | [8] 91.2% | [9] 91.1% | [10] 93% | [12] 98.5% | [13] 102% | [14] 109% | [15] 104% | [16] 127% | [17] 99.5% | [18] 109% | [19] 102%

CCOC(=O)CCC(=O)P(=O)(O)O
inactive: [1] 104% | [2] 106% | [3] 108% | [4] 105% | [5] 99.3% | [6] 137% | [7] 107% | [8] 75.1% | [9] 62.6% | [11] 42.1% | [12] 97.1% | [13] 116% | [14] 115% | [15] 80.5% | [16] 110% | [17] 115% | [18] 114% | [19] 102%
active: [10] 4.41%

CN1CC(c2ccccc2)C(C(=O)c2ccc(Br)cc2)C12C(=O)Nc1ccccc12 (stereo not drawn)
inactive: [1] 99.2% | [2] 91.8% | [3] 94.5% | [4] 65.9% | [5] 109% | [6] 63.2% | [7] 105% | [8] 102% | [10] 97% | [11] 88.2% | [12] 98.8% | [13] 98.9% | [14] 96.3% | [15] 93.6% | [16] 79.7% | [17] 101% | [18] 94.2% | [19] 79.7%

CNC(=O)c1cc(Oc2ccc3nc(NC(=O)NC(C)C)sc3c2)ccn1
inactive: [1] 89.9% | [2] 93.7% | [3] 86.3% | [4] 79.2% | [5] 88.6% | [6] 91.9% | [7] 51.4% | [8] 64.4% | [9] 40.7% | [10] 30.4% | [11] 73.2% | [12] 88.4% | [13] 117% | [14] 77.8% | [15] 87% | [16] 86.7% | [17] 97.4% | [18] 74.6% | [19] 65%

CCOc1ccc(N2C(=O)CCSC2=S)cc1
inactive: [1] 102% | [2] 95.5% | [3] 101% | [4] 85.5% | [5] 96.3% | [6] 96.4% | [7] 102% | [8] 108% | [9] 104% | [10] 116% | [11] 104% | [12] 104% | [13] 107% | [14] 109% | [15] 101% | [16] 99.1% | [17] 114% | [18] 105% | [19] 105%

Nc1ncc(-c2ccc3ncnc(N4CCc5cc(F)c(Cl)cc54)c3c2)cc1C=O
active: [1] 8.65% | [2] 4.02% | [4] 0.272% | [5] -6.72% | [6] -0.981% | [9] 2.46% | [13] 9.67% | [15] -3.8% | [16] -35.9% | [17] 0.575% | [18] -18.9%
inactive: [3] 12.9% | [8] 18.4% | [12] 31.4% | [14] 34.5% | [19] 28.6%

COc1c(O[C@@H]2OC(CO)[C@H](O)[C@H](O)C2O)cc2oc3cc(O)c(CC=C(C)C)c(O)c3c(=O)c2c1CC=C(C)C (stereo partly drawn)
inactive: [1] 97.3% | [2] 93.5% | [3] 84.4% | [4] 90.8% | [5] 110% | [6] 103% | [7] 83.8% | [8] 92.9% | [9] 62.2% | [10] 102% | [11] 96.4% | [12] 87.3% | [13] 108% | [14] 115% | [15] 97.7% | [16] 91% | [17] 99.7% | [18] 96.2% | [19] 101%

C(=N\Nc1nnc2n1N=C(c1ccccc1)CS2)/c1ccc(OCc2ccccc2)cc1
inactive: [1] 104% | [2] 101% | [3] 98.6% | [4] 79.5% | [5] 98.2% | [6] 107% | [7] 108% | [8] 97.2% | [9] 92.8% | [10] 93.4% | [11] 86.6% | [12] 102% | [13] 114% | [14] 120% | [16] 99.6% | [17] 113% | [18] 112% | [19] 96.6%

Cc1ccc(NC(=O)c2ccc(Nc3ncnc4c3cnn4-c3cccc(F)c3)cc2)cc1
inactive: [1] 104% | [2] 102% | [3] 96.2% | [4] 90.8% | [5] 105% | [6] 90.7% | [7] 80.7% | [8] 95.5% | [9] 96.3% | [10] 92.7% | [11] 90.2% | [12] 97.6% | [13] 99.6% | [14] 98.9% | [15] 109% | [16] 97.9% | [17] 106% | [18] 96.6% | [19] 98.8%

O=C(/C=C/c1ccco1)Nc1ncc(Cc2ccc(F)cc2)s1
active: [17] -8.58% | [19] 0.377%
inactive: [1] 48.8% | [2] 29.1% | [3] 28.5% | [4] 47.6% | [5] 62.3% | [6] 34.4% | [7] 19.3% | [8] 21.9% | [9] 20.9% | [10] 16.1% | [12] 22.2% | [13] 32.5% | [14] 63.9% | [15] 39.3% | [16] 27.2% | [18] 11.3%

O=C(Cn1cc(CSc2nc3ccccc3o2)nn1)Nc1ccc([N+](=O)[O-])cc1
inactive: [1] 106% | [2] 104% | [3] 102% | [4] 78.8% | [5] 104% | [6] 82% | [7] 101% | [8] 105% | [9] 94.1% | [10] 101% | [11] 97.3% | [12] 107% | [13] 100% | [14] 96.9% | [15] 76.6% | [16] 91.6% | [17] 103% | [18] 95.3% | [19] 97.4%

Cn1ccnc1C(=O)/C=C/c1ccc(CC(=O)Nc2cc(F)c(F)c(F)c2)cc1
inactive: [1] 99.6% | [2] 32.3% | [3] 13.2% | [4] 31.7% | [5] 47.8% | [6] 31.4% | [10] 12.1% | [13] 17.9% | [14] 41.7% | [15] 85.2% | [16] 29% | [18] 13%
active: [8] 8.15% | [9] 6.4% | [11] 4.01% | [12] -3.42% | [17] -33.9% | [19] -29.8%

C=CCNc1nc(O)c(/C=C2\C=Nc3ncccc32)s1
active: [1] -8.35% | [4] 3.09% | [5] 1.67% | [7] -34.5% | [8] 7.13% | [9] 5.78% | [10] -9.51% | [13] 5.27% | [15] -7% | [17] -7.02% | [18] -15%
inactive: [2] 30.5% | [3] 24% | [6] 30.2% | [11] 42.7% | [12] 10.7% | [14] 34.7% | [16] 17% | [19] 42.1%

C=CC(=O)NCc1cccc(Nc2ncc(Br)c(NCCCNC(=O)C3CCC3)n2)c1
inactive: [13] 10.2% | [19] 35.8%
active: [1] -50% | [2] -27.1% | [3] 1.99% | [4] -9.45% | [5] -17.4% | [6] -25.3% | [7] -59.5% | [8] 1.57% | [9] -5.38% | [10] 2.53% | [11] -14.7% | [12] 5.56% | [14] -2% | [15] -42% | [16] 1.89% | [17] -33.4% | [18] -14.1%
